Bioassay records as filed in PubChem BioAssay.
An excerpt weighted towards active compounds, which were near 3.2% of everything screened.
SKN-1 block: suppressors of acrylamide-induced Pgst-4::GFP reporter in worms, primary screen, SKN-1 inhibitor project, whole organism, uHTS, GFP/RFP fluorescence ratio, strain VP596; C. elegans VP596 Pgst-4::GFP/RFP ratio, 24 h; inhibition, % at 21.8 µM; 360,000 tested, 0.49% active; AID 624304, 2012;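 active = interference check ratio from 0.5 to 1.5 plus GFP to RFP signal ratio inhibition reaching or exceeding a fixed threshold, cut at about 30% in these data, passing the limit was not always enough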
NRP1-CendR mod: modulators of CendR peptide binding to NRP-1, primary screen, biochemical, fluorescence polarization, uHTS. AID 602438, 2012. 360,000 tested, 0.85% active. FAM-RPARPAR peptide binding to NRP-1. inhibition, % at 25 µM;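 active = inhibition or corrected inhibition above about 18%, plus a signal ratio from 0.5 to 1.5, limit read from the data, passing the limit was not always enough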
MEKK3 PB1 HTS: modulators of MEKK3-MEK5 PB1 binding, primary screen, biochemical, wildtype MEKK3, multiplex bead flow cytometry, Alexa488-MEK5; bead-based flow cytometry, Alexa488-MEK5 binding to MEKK3; actives lie on both sides; 0 = blocked by unlabeled MEK5, 100 = vehicle; binding response (% of control), % at 10 µM; 290,000 tested, 1.4% active; AID 1529, 2009;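 active = binding response more than 3 SD above or below the average of its plate-row segment, actives on both sides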;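 also: Alexa488 bead fluorescence after subtracting the streptavidin-only scavenger bead signal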
Target sequence (Q99759 whole entry, looked up): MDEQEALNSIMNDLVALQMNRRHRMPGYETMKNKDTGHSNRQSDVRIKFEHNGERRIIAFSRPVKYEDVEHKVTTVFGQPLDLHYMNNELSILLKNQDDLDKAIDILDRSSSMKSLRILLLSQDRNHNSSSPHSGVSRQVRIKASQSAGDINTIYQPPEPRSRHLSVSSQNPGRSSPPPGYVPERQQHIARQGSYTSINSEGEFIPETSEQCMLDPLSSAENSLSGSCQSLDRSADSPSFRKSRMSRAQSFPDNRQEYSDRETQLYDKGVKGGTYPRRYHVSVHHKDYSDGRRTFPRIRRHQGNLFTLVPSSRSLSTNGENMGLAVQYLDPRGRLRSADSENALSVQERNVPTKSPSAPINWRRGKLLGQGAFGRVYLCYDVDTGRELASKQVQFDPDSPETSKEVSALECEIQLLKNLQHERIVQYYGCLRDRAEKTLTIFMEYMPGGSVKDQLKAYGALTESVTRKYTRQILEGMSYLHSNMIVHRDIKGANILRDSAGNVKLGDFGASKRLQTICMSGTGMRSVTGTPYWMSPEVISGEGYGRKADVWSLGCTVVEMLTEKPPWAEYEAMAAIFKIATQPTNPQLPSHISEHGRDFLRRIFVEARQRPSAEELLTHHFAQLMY
MEKK2 mut-MEK5: MEK5 binding signal on mutant MEKK2 PB1, primary screen, biochemical, multiplex bead flow cytometry, Alexa488-MEK5 | percent response, % at 10 µM | 290,000 tested, 0.35% active | Alexa488-MEK5 binding to MEKK2 mutant; in the data active = percent response above about 24%, passing the limit was not always enough
MEKK2wt PB1 HTS: modulators of MEK5 binding to wildtype MEKK2, primary screen, biochemical, multiplex bead flow cytometry, Alexa488-MEK5. AID 1531, 2009. binding response (% of control), % at 10 µM. 290,000 tested, 1.1% active. Alexa488-MEK5 binding to MEKK2 WT; actives lie on both sides. Mitogen-activated protein kinase kinase kinase 2 (Homo sapiens), Q9Y2U5; in the data active = binding response below about 67% or above about 130%
MEKK2wt confirm: modulators of MEK5 binding to wildtype MEKK2, confirmation, biochemical, single concentration, multiplex bead flow cytometry; shares compounds with MEKK3 PB1 HTS; Alexa488-MEK5 binding to MEKK2 WT; actives lie on both sides; binding response (% of control), % at 10 µM; 5,900 tested, 2.4% active; AID 1892, 2009; in the data active = binding response below about 16% or above about 210%; inactive = in between
MEKK2mut confirm: mutant MEKK2 PB1-MEK5 binding signal retest – biochemical, single concentration, multiplex bead flow cytometry, confirmation; shares compounds with MEKK3 PB1 HTS; Alexa488-MEK5 binding to MEKK2 mutant; percent response, % at 10 µM; 5,900 tested, 2% active; in the data active = percent response mostly above about 71%, no sharp cut-off; inactive = mostly below about 38%;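 also: higher means compound restores mutant binding toward wildtype level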
MEKK3-MEK5 inh: MEKK3 wild-type PB1 binding to MEK5, inhibitors, confirmation, biochemical, bead multiplex flow cytometry, single concentration, wildtype | shares compounds with MEKK3 PB1 HTS | Alexa488-MEK5 binding to MEKK3; hits give low values | binding response (% of control), % at 10 µM | 5,900 tested, 1.8% active | AID 1894, 2009;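 active = binding response below 72% of control, or above a set upper limit, though filed actives all read lower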;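 also: 100% = DMSO only wells and 0% = binding blocked by excess unlabeled MEK5; lower values mean stronger disruption of MEK5 binding to MEKK3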
Starred values were filed as active, the others as inactive; / = no result shown; ! = not confirmed by another sample; [ ] = remark or other dose.

SMILES	SKN-1 block	NRP1-CendR mod	MEKK3 PB1 HTS	MEKK2 mut-MEK5	MEKK2wt PB1 HTS	MEKK2wt confirm	MEKK2mut confirm	MEKK3-MEK5 inh
CCCCC(=O)N/N=C/c1c(O)n(CC)c(=S)[nH]c1=O	0.9	5.2	2.0*[inhibitor]	-1.0	1.0*[inhibitor]	100.0	-1.0	103.0
CN1CC(C(=O)c2cccc(C(F)(F)F)c2)C(c2ccc(Cl)cc2)C1 (configuration not stated)	12.9	1.2	107.0	11.0	122.0	/	/	/
CCCCn1c(C)c(C(=O)O)c2cc(OC)ccc21	12.0	-2.9	81.0*[inhibitor]	-7.0	85.0	107.0	8.0	103.0
Cc1cc(N2CCCCC2)ccc1C=C1C(=O)N(C)C(=S)N(C)C1=O	26.5	-35.1	90.0	-2.0	29.0*[inhibitor]	87.0	-5.0	88.0
COc1ccc(/C=N\N=C(N)N)cc1	1.7	0.1	102.0	-2.0	95.0	/	/	/
Cc1ccc2c(c1)[C@@H]1CN(C)CC[C@@H]1N2C(=O)Nc1cccc(C(F)(F)F)c1	6.4	5.5	110.0	26.0	139.0*	110.0	5.0	97.0
O=C(NC1CCCCC1)N1Cc2ccccc2-n2nncc2C1	4.3	4.8	/	/	/	/	/	/
Cc1[nH]c2ccc(OCc3ccccc3)cc2c1CCN	15.4	-3.5	110.0	18.0	162.0*	133.0	14.0	105.0
CN(C)c1cccc(CN2CCN(c3ccccc3)CC2)c1	23.4	-25.8	/	/	/	/	/	/
CC(N)Cc1c[nH]c2ccc(O)cc12 (configuration not stated)	24.6	-14.4	/	/	/	/	/	/
Cc1ccc2c(c1)C1CN(C)CCC1N2C(=O)Nc1cccc(C(F)(F)F)c1 (configuration not stated)	17.8	-4.3	103.0	15.0	127.0	/	/	/
CNc1ccc2nc3ccccc3[n+](C)c2c1	91.1	29.1*	88.0	-5.0	2.0*[inhibitor]	95.0	6.0	94.0
CO[C@H]1C=CCCC=CC(=O)O[C@H]([C@H](C)C(=O)CCCC2CC(=O)NC(=O)C2)C(C)=C[C@@H](C)[C@@H]1O	11.5	-3.8	/	/	/	/	/	/
CN1CCN(c2ccc(Cl)cc2N)CC1	13.8	-20.3	97.0	-4.0	101.0	/	/	/
O=C1NC(=O)C(CCc2ccncc2)(Cc2ccc([N+](=O)[O-])cc2)C(=O)N1	-5.7	-10.5	140.0*	0.0	107.0	100.0	2.0	100.0
CC12CN3CCN(C1)CC(C)(C3)C2=NN	-15.6	-8.9	94.0	-4.0	102.0	/	/	/
C1=CC(Cc2cncs2)c2ccccc21 (configuration not stated)	7.2	11.8	/	/	/	/	/	/
CSc1ccc(C(=O)C2CCCN(Cc3cc4ccccc4[nH]3)C2)cc1 (configuration not stated)	1.0	-3.5	104.0	48.0	217.0*	181.0	37.0	111.0
Cc1ccc(Cl)cc1N1CCN(CCN)CC1	0.4	1.8	108.0	40.0*	139.0*	128.0	12.0	100.0
Cc1cc(OCCN2CC2)c2ccccc2n1	/	/	93.0	15.0	141.0*	172.0	51.0	110.0
CN(C)CCN(CC1CCCN(Cc2ccccc2F)C1)C(=O)Cc1ccccc1F (configuration not stated)	-19.2	3.7	111.0	30.0*	121.0	115.0	5.0	102.0
CC(=NCCCn1ccnc1)c1c(O)n(C2CCCCC2)c(=O)[nH]c1=O	9.4	10.7	132.0*	23.0	113.0	103.0	-2.0	106.0
Cc1ccc2c(C)cccc2c1	-1.8	-3.3	/	/	/	/	/	/
O=C1NCN(c2ccccc2)C12CCN(C(c1ccnc3ccccc13)c1nnnn1C1CCCC1)CC2 (configuration not stated)	12.2	0.5	/	/	/	/	/	/
CC1(CCl)CN1S(=O)(=O)c1ccccc1 (configuration not stated)	-10.6	-5.2	106.0	6.0	97.0	/	/	/
SMILES	SKN-1 block	NRP1-CendR mod	MEKK3 PB1 HTS	MEKK2 mut-MEK5	MEKK2wt PB1 HTS	MEKK2wt confirm	MEKK2mut confirm	MEKK3-MEK5 inh
N#CC(C#N)=C(C#N)c1ccc(Nc2ccccc2)cc1	5.4	-11.9	95.0	1.0	93.0	/	/	/
O=[N+]([O-])c1ccc(Cl)cc1	2.4	-2.2	/	/	/	/	/	/
COc1ccc(CC2C(=O)NC(C)C(=O)N(C)C3C(=O)N(C)C(Cc4ccc(O)c(c4)Oc4ccc(cc4)C3O)C(=O)NC(C)C(=O)NC(C)C(=O)N2C)cc1 (configuration not stated)	28.0	0.0	/	/	/	/	/	/
CC(C)(C)n1nnnc1C(CCc1ccccc1)N1CCC2(CC1)C(=O)NCN2c1ccccc1 (configuration not stated)	0.5	8.6	/	/	/	/	/	/
NC(N)=N/N=C/c1ccc(N(c2ccccc2)c2ccccc2)cc1	-6.5	25.0*	114.0	73.0*	235.0*	205.0	63.0	111.0
CCOC(=O)c1c(/N=C/c2c(O)n(-c3ccccc3F)c(=S)[nH]c2=O)sc2c1CCCC2	3.8	-83.8	91.0	-34.0	64.0*[inhibitor]	51.0	-23.0	92.0
CCN(CC)c1ccc(/C=N/c2sc3c(c2C#N)C2CCN3CC2)c(O)c1	62.4	131.9	109.0	92.0*	96.0	84.0	-22.0	93.0
CC(=O)C1(c2ccccc2)CCN(C(=O)C2CCC(=O)N(CCc3cccc(F)c3)C2)CC1 (configuration not stated)	12.6	12.3	102.0	6.0	108.0	/	/	/
CN=C1CN(O)C(c2ccccc2)c2cc(Cl)ccc2N1 (configuration not stated)	15.2	2.1	/	/	/	/	/	/
COc1ccc2[nH]cc(CCN)c2c1	1.6	-1.4	91.0	14.0	152.0*	111.0	12.0	99.0
N#Cc1c(Cl)nc(Cl)c2c1CCN(Cc1ccccc1)C2	18.3	-25.3	183.0*	2.0	114.0	104.0	3.0	99.0
C=CCN1C(=O)NC(=O)/C(=C/c2ccc(OC)c(CSc3ccccn3)c2)C1=O	3.1	-2.5	80.0*[inhibitor]	-20.0	80.0	99.0	-2.0	99.0
O=c1[nH]c2ccccc2n1C1CCN(CCCC(c2ccc(F)cc2)c2ccc(F)cc2)CC1	-0.3	-2.4	83.0	31.0*	146.0*	195.0	66.0	109.0
CN1C[C@H](CNC(=O)OCc2ccccc2)C[C@@H]2c3cccc4c3c(cn4C)C[C@H]21	4.1	22.7	116.0	14.0	158.0*	140.0	10.0	99.0
